Screens: PubChem BioAssay, National Center for Advancing Translational Sciences (NCATS)
PLK1 PBD inh: qHTS for Inhibitors of PLK1-PDB (polo-like kinase 1 - polo-box domain): Primary Screen; Serine/threonine-protein kinase PLK1 (Homo sapiens), P53350; Plk1 PBD binding of FITC phosphopeptide, fluorescence polarization; Potency, µM, without a hit: max response, negative = inhibition, most hits filed as inhibitors; 2.8% of 360,000 active; further: series mostly up to about 57 µM; on the % scale 0 is the no-effect control and ±100 the full control effect; nearly all actives have a fitted effect of over 65% in size
Target sequence (P53350 whole entry, looked up, the tested form may be a part): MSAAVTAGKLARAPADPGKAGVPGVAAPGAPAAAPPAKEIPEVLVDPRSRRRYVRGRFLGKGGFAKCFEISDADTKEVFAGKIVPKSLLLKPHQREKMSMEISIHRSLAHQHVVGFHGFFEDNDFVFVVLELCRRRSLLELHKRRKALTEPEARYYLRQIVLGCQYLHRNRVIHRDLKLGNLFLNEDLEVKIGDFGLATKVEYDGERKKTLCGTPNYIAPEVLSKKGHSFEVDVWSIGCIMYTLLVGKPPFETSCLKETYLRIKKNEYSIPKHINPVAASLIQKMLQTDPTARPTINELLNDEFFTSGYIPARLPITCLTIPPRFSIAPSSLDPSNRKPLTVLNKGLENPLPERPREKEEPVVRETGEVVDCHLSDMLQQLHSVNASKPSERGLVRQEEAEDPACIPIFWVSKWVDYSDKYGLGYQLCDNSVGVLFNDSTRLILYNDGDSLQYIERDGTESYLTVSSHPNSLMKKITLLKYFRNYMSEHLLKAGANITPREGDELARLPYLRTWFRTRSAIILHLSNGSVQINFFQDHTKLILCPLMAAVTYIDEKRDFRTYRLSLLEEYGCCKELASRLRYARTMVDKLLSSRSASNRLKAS
VDR inh: Inhibitors of the vitamin D receptor (VDR): qHTS; Vitamin D3 receptor (Homo sapiens), P11473; 0.93% of 400,000 active; AID 504847, 2011; Potency, µM, inactives show max response, negative = inhibition, usual class: inhibitors; VDR-SRC2-3 peptide fluorescence polarization, 2 h; further: on the % scale 0 is the no-effect control and ±100 the full control effect
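The screen uses fluorescence polarization to detect compounds that interfere with recruitment of the SRC2-3 coactivator peptide to VDR; plates are read after 2 h at room temperature.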
KAT2A inh: qHTS Assay for Inhibitors of GCN5L2; GCN5L2 HAT assay, ThioGlo1 CoA-SH fluorescence; Potency, µM (highest dose often 58.9 µM), for the others: at the highest dose activity change, negative = inhibition, hits mostly inhibitors; 0.21% of 390,000 active; AID 504327, 2011; further: on the % scale 0 is the no-effect control and ±100 the full control effect
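qHTS, 1536-well. 20nM enzyme, pH 7.5 HEPES/EDTA/Tween-20 buffer; 15 min compound preinc., RT. Start: 75uM H3(1-25), 70uM AcCoA, 50uM ThioGlo1. Read Ex340/Em540 at t=0 (autofluorescence flag) and t=20 min.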
USP1 inh: Inhibitors of USP1/UAF1: Primary Screen; recombinant USP1/UAF1, Ub-Rhodamine cleavage fluorescence; Ubiquitin carboxyl-terminal hydrolase 1 (Homo sapiens), O94782; 0.23% of 390,000 active; AID 743255, 2014; Potency, µM (highest dose often 57.1 µM), for inactives: at the top dose activity change, negative = inhibition, actives largely listed as inhibitors; further: on the % scale 0 is the no-effect control and ±100 the full control effect; nearly all actives have a fitted effect of over 60% in size
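In this screen, compounds sit with the deubiquitinase complex (1nM) for 15 min at room temperature before Ub-Rho is added at 150nM final. Fluorescence rise is then followed for 6 reads every 60 seconds.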
PTAP TSG101 blk: qHTS Assay for Iinhibitors of HIV-1 Budding by Blocking the Interaction of PTAP/TSG101; Tumor susceptibility gene 101 protein (Homo sapiens), Q99816; Fluorescence polarization, FITC-PTAP peptide / Tsg101 binding; Potency, µM (top dose mostly 115 µM), for inactives: at the highest dose activity change, negative = inhibition, most hits filed as inhibitors; 340,000 tested, under 10 active; AID 493005, 2010; active means well fitted inhibition curve with a large enough effect in the main read-out, with a control signal flat, not every such curve was filed as active; inconclusive means small, poorly fitted or top-dose-only effect, or effect the other way, or a change in a side signal; inactive means no such curve, though single readings can be large or run the other way; further: % of control where 0% means no effect
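Compounds were pin-transferred onto Tsg101 binding domain (10 uM final) in HEPES pH 7.5 buffer, then FITC-PTAP peptide was added at 50 nM final. After 20 min at RT, polarization reported peptide displacement across a qHTS concentration series.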
Active calls of the source: *; [ ] = remark or other dose. Shown are actives, neighbours in structure and some others; about 3% of the full set was active somewhere. Unless noted, the call rests on the fitted dose curve; in most records, active means well fitted curve in the direction sought with a large enough effect; inconclusive means small, poorly fitted or top-dose-only effect, or another doubt; inactive means no such curve, though single readings can be large; an effect the other way counts as inactive or inconclusive. Potency means the concentration at half of the fitted maximal effect.

How did COc1ccc(/C=C/C(=O)c2ccc(C)s2)cc1 do in these assays?
VDR inh: 32µM*; KAT2A inh: -11%

What do the screens show for `COc1cccc(Nc2n[nH]c(=S)s2)c1`?
PLK1 PBD inh: 24µM*; VDR inh: inconclusive; KAT2A inh: 4%; USP1 inh: -16%; PTAP TSG101 blk: -3%

What do the screens show for `CN1CCN(S(=O)(=O)c2ccc(N3CCc4ccccc4C3)nc2)CC1`?
PLK1 PBD inh: 7.5µM*; VDR inh: inconclusive; KAT2A inh: -7%; USP1 inh: 6%; PTAP TSG101 blk: -1%

Results for CC(=O)NS(=O)(=O)c1ccc(NC(=O)CSc2ccc(Cl)cc2)cc1 ?
PLK1 PBD inh: inconclusive; VDR inh: -1%; KAT2A inh: -1%; USP1 inh: -22%; PTAP TSG101 blk: -3%

Results for O=C(N/N=C/c1ccco1)c1ccccc1OCc1ccc(Br)cc1 ?
PLK1 PBD inh: -7%; VDR inh: -13%; KAT2A inh: 0%; USP1 inh: -3%; PTAP TSG101 blk: -3%

Results for O=C1c2ccccc2C(=O)C1Cc1cccc2ccccc12 ?
PLK1 PBD inh: 6.7µM*; VDR inh: inconclusive; KAT2A inh: -4%[0.501 µM]; USP1 inh: -22%; PTAP TSG101 blk: -1%

Results for Cc1ccc(C)c(NC(=O)CSc2nc3c([nH]c4ccccc43)c(=O)n2-c2ccc(F)cc2)c1 ?
VDR inh: 4%; KAT2A inh: 4%; USP1 inh: -25%

What do the screens show for `CC(C)(C)c1ccc(S(=O)(=O)/C=C/C#N)cc1`?
VDR inh: 6.3µM*; KAT2A inh: inconclusive

What do the screens show for `C=C(C)CSc1cc(C)c(C#N)c2nc3ccccc3n12`?
PLK1 PBD inh: 27µM*; VDR inh: -17%; KAT2A inh: inconclusive; USP1 inh: -14%; PTAP TSG101 blk: 0%

What do the screens show for `CCOc1cccc(C(=O)N/N=C/c2coc3ccccc3c2=O)c1`?
PLK1 PBD inh: inconclusive; VDR inh: inconclusive; KAT2A inh: -3%; USP1 inh: -17%; PTAP TSG101 blk: 1%

Results for CC(=O)N1N=C(c2ccc(C)cc2)OC1c1ccc(Br)cc1 (stereo unspecified) ?
PLK1 PBD inh: -14%; VDR inh: 11%; KAT2A inh: 10%; USP1 inh: -12%; PTAP TSG101 blk: 0%

How did CC1CC(C)CN(C(=O)CCc2nnc3ccc(N4CCCCC4)nn23)C1 (stereo unspecified) do in these assays?
PLK1 PBD inh: 30µM*; VDR inh: -17%; KAT2A inh: 3%; USP1 inh: -15%; PTAP TSG101 blk: -5%

How did CCOC(=O)CSc1n[nH]c(=S)s1 do in these assays?
PLK1 PBD inh: 27µM*; VDR inh: -16%; KAT2A inh: 25µM*; USP1 inh: -5%; PTAP TSG101 blk: 1%

How did CCOc1nc(Nc2ccccc2F)nc(OCC)n1 do in these assays?
PLK1 PBD inh: -15%; VDR inh: -8%; KAT2A inh: -13%; USP1 inh: -3%; PTAP TSG101 blk: -5%

How did CN1CCN(C2=C(Cl)C(=O)C(c3cnc(N4CCCCC4)s3)=C(Cl)C2=O)CC1 do in these assays?
PLK1 PBD inh: 3.8µM*; VDR inh: 50µM*; KAT2A inh: -26%; USP1 inh: inconclusive; PTAP TSG101 blk: -1%

How did COC(=O)/C(=C/c1c[nH]c2ccccc12)[N+](=O)[O-] do in these assays?
PLK1 PBD inh: 2.4µM*; VDR inh: -8%; KAT2A inh: 0%; USP1 inh: -6%; PTAP TSG101 blk: -1%

Results for Cc1ccc(/C=N/n2nnnc2N)o1 ?
PLK1 PBD inh: 0%; VDR inh: 6%; KAT2A inh: -3%; USP1 inh: -3%; PTAP TSG101 blk: -3%

What do the screens show for `CCOc1ccc(S(=O)(=O)N2CCC(c3ccncc3)CC2)cc1`?
VDR inh: 22%; KAT2A inh: 4%; USP1 inh: -2%

Results for O=C(NNC(=S)NC(=O)c1ccccc1Cl)c1cccc([N+](=O)[O-])c1 ?
PLK1 PBD inh: -13%; VDR inh: -25%; KAT2A inh: 6%; USP1 inh: -10%; PTAP TSG101 blk: -12%

Results for COc1ccc(NC(=S)N2CCN(C(c3ccccc3)c3ccccc3)CC2)cc1OC ?
PLK1 PBD inh: -12%; VDR inh: 7%; KAT2A inh: -25%; USP1 inh: -13%; PTAP TSG101 blk: -5%

What do the screens show for `COc1ccc(OC)c(NC(=O)CSc2nc(N3CCOCC3)nc(N3CCOCC3)n2)c1`?
PLK1 PBD inh: 2%; VDR inh: -12%; KAT2A inh: -10%; USP1 inh: -22%; PTAP TSG101 blk: -3%

How did COc1ccc(CCNc2ncnc3c2c(C)c(C)n3CCO)cc1OC do in these assays?
PLK1 PBD inh: 27µM*; VDR inh: inconclusive; KAT2A inh: 3%; USP1 inh: -18%; PTAP TSG101 blk: -3%

What do the screens show for `COC(=O)c1c(-c2ccc(S(C)(=O)=O)cc2)sc2ccc(OC)cc12`?
PLK1 PBD inh: 21µM*; VDR inh: -12%; KAT2A inh: -10%; USP1 inh: -28%; PTAP TSG101 blk: 0%

What do the screens show for `Cc1cc(-c2nsc(=O)o2)c(S(C)(=O)=O)s1`?
PLK1 PBD inh: 3.8µM*; VDR inh: inconclusive; KAT2A inh: inconclusive; USP1 inh: inconclusive; PTAP TSG101 blk: 0%

What do the screens show for `COc1ccc(-n2c(=O)c(-c3ccccc3)nc3cnc(N4CCN(C)CC4)nc32)cc1`?
VDR inh: -1%; KAT2A inh: -8%

Results for Cc1ccc(S(=O)(=O)/N=S(/c2ccccc2)C(C)C)cc1 (stereo unspecified) ?
PLK1 PBD inh: 11µM*; VDR inh: -20%; KAT2A inh: -17%; USP1 inh: -13%; PTAP TSG101 blk: -2%

Results for CCOc1ccc(C(=O)C(CCC(CN(C)C)C(=O)c2ccc(OCC)cc2)CN(C)C)cc1 (stereo unspecified) ?
PLK1 PBD inh: 27µM*; VDR inh: inconclusive; KAT2A inh: -2%; USP1 inh: -14%; PTAP TSG101 blk: -6%

What do the screens show for `COc1ccccc1-c1nn2c(-c3ccccc3Cl)nnc2s1`?
KAT2A inh: -8%

What do the screens show for `C/C(CCC1CC(C)OC1=O)=N/Nc1nc(-c2ccccc2)cs1` (stereo unspecified)?
PLK1 PBD inh: 30µM*; VDR inh: 45µM*; KAT2A inh: -13%; USP1 inh: -17%; PTAP TSG101 blk: 1%

What do the screens show for `O=C1CN(c2nc(-c3cccs3)nc3sc4c(c23)CCCC4)CCN1`?
PLK1 PBD inh: 27µM*; VDR inh: 16%; KAT2A inh: -3%; USP1 inh: -18%; PTAP TSG101 blk: -1%
